Test results from PubChem BioAssay (Tox21).
Where “and” joins values, the source holds several entries; their conditions need not be identical. Identical values can stand only once. Results filed as inconclusive are left out. Calls of active or inactive are those of the source. Unless noted, calls come from the whole dose curve; as a rule, active = well fitted curve in the direction sought with a large enough effect in the repeat runs; inconclusive = weak or mixed curves; inactive = no such curve, though single readings can be large; an effect the other way counts as inactive or inconclusive.

What was measured:
[1] = qHTS assay to test for compound auto fluorescence at 535 nm (green) in HEK293 cells (AID 720680)
[2] = qHTS assay to test for compound auto fluorescence at 460 nm (blue) in HEK293 cell free culture (AID 720681)
How it was run: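 Test compounds were pinned into cell-free culture medium (DMEM with 10% FBS) and fluorescence was read directly at Ex/Em 405/460 nm. Signals were expressed as fluorescence equivalents of triamterene, with DMSO vehicle as control.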

[3] = qHTS assay to test for compound auto fluorescence at 535 nm (green) in HEK293 cell free culture (AID 720682)
How it was run: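 Measurement is a direct plate read of green fluorescence (485 nm in, 535 nm out) after compound addition to serum-supplemented DMEM lacking cells, with fluorescein used to express intensities.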

[4] = qHTS assay to test for compound auto fluorescence at 590 nm (red) in HEK293 cell free culture (AID 720683)
How it was run: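 Tox21 10K library compounds were pinned into cell-free DMEM with 10% FBS and fluorescence was read at excitation 540 nm. Activity is expressed as Rose Bengal sodium equivalency.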

[5] = qHTS assay to test for compound auto fluorescence at 590 nm (red) in HepG2 cell free culture (AID 720684)
How it was run: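 Readout: intrinsic compound fluorescence at 590 nm emission after 540 nm excitation, scaled to Rose Bengal sodium. Matrix was cell-free MEM with 10% FBS; DMSO vehicle wells served as control.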

[6] = qHTS assay to test for compound auto fluorescence at 460 nm (blue) in HepG2 cell free culture (AID 720685)
How it was run: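 Cell-free plates of MEM plus 10% FBS received 23 nL compound or DMSO vehicle; blue-channel (405/460 nm) intensity scored against triamterene as reference fluorophore.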

[7] = qHTS assay to test for compound auto fluorescence at 535 nm (green) in HepG2 cell free culture (AID 720686)
[8] = qHTS assay to test for compound auto fluorescence at 460 nm (blue) in HepG2 cells (AID 720687)
How it was run: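 Cells (2,000/well in MEM with 10% FBS) attached overnight at 37 C, then were exposed to compound or DMSO for 1 hr at 37 C, 5% CO2. Fluorescence read at Ex/Em 405/460 nm, expressed as triamterene-equivalent signal.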

[9] = qHTS assay to identify small molecule antagonists of the glucocorticoid receptor (GR) signaling pathway - cell viability counter screen (AID 720693); note: nearly all actives have a fitted effect of over 55% in size; note: potency is the fitted concentration of half-maximal effect
[10] = qHTS assay for identifying genotoxic compounds that show differential cytotoxicity against isogenic chicken DT40 cell lines with known DNA damage response pathways - wild type cell line (AID 743012); note: nearly all actives have a fitted effect of over 60% in size; note: potency is the fitted concentration of half-maximal effect
How it was run: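 Endpoint: CellTiter-Glo luminescence, 30 min RT. Cells: wild type DT40, 300/well. Exposure: compounds in DMSO, 40 h, 37 C/5% CO2, after ~0.5 h pre-incubation.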

[11] = qHTS assay for identifying genotoxic compounds that show differential cytotoxicity against isogenic chicken DT40 cell lines with known DNA damage response pathways - Rad54/Ku70 mutant cell line (AID 743015); note: nearly all actives have a fitted effect of over 60% in size; note: potency is the fitted concentration of half-maximal effect
[12] = qHTS assay to identify small molecule antagonists of the androgen receptor (AR) signaling pathway - cell viability counter screen (AID 743033; note: nearly all actives have a fitted effect of over 45% in size; note: potency is the fitted concentration of half-maximal effect)
[13] = target: Androgen receptor (Homo sapiens) (UniProt P10275); test: qHTS assay to identify small molecule antagonists of the androgen receptor (AR) signaling pathway (AID 743035; active = well fitted inhibition curve with a large enough effect in the signal ratio in the repeat runs, not every such curve was filed as active; the % refers to the signal ratio; note: potency is the fitted concentration of half-maximal effect)
Chain of Androgen receptor (Homo sapiens) (P10275 whole entry, looked up): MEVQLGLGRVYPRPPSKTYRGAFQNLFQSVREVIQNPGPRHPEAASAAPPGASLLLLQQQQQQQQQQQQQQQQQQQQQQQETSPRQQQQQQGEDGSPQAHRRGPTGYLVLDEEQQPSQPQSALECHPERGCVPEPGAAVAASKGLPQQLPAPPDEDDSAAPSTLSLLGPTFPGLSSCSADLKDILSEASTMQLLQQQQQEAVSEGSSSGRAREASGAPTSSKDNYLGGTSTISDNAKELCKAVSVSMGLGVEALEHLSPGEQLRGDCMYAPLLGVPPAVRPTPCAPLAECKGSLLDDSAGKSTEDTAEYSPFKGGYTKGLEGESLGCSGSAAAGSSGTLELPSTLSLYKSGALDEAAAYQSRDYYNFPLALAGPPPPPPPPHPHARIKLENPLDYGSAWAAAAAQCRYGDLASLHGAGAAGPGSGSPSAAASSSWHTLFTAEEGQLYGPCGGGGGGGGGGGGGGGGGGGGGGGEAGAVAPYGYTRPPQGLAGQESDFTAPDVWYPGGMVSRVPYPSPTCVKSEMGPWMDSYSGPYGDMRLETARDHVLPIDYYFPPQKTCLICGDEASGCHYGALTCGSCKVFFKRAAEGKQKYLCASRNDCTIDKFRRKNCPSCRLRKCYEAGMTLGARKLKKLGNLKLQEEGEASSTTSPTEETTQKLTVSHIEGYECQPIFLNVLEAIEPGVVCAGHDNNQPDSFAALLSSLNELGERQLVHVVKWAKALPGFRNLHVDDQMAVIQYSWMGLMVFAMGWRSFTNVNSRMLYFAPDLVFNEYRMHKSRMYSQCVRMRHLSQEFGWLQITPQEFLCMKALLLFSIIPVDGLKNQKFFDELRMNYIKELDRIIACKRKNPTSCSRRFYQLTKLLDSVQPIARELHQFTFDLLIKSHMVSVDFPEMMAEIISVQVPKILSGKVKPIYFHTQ
How it was run: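 R1881 agonist challenge of a HEK293 UAS-beta-lactamase AR reporter line in the presence of compound (16 h, 37C); signal taken as FRET fluorescence after 2 h with LiveBLAzer B/G substrate at room temperature.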

[14] = target: Androgen receptor (Homo sapiens) (UniProt P10275); test: qHTS assay to identify small molecule antagonists of the androgen receptor (AR) signaling pathway using the MDA cell line (AID 743042; note: nearly all actives have a fitted effect of over 55% in size)
How it was run: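 MDA-kb2 cells (human breast carcinoma, stably carrying an MMTV-luciferase reporter responsive to AR and GR) were plated at 3,000 cells/well and preincubated 5 hr at 37C, then given compound plus R1881 agonist for 16 h. ONE-Glo luminescence was read.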

[15] = qHTS assay for identifying genotoxic compounds that show differential cytotoxicity against isogenic chicken DT40 cell lines with known DNA damage response pathways - Rev3 mutant cell line (AID 743014); note: nearly all actives have a fitted effect of over 55% in size; note: potency is the fitted concentration of half-maximal effect
[16] = target: Androgen receptor (Homo sapiens) (UniProt P10275); test: qHTS assay to identify small molecule agonists of the androgen receptor (AR) signaling pathway (AID 743036; active = well fitted activation curve with a large enough effect in the signal ratio in the repeat runs, with a control signal flat, not every such curve was filed as active; the % refers to the signal ratio)
How it was run: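 Beta-lactamase under UAS control, stably integrated in HEK293 GripTite cells, reports receptor activation. After 16 h compound treatment, cells received FRET substrate for 2 h at room temperature before fluorescence reading.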

[17] = target: Androgen receptor (Homo sapiens) (UniProt P10275); test: qHTS assay to identify small molecule agonists of the androgen receptor (AR) signaling pathway using the MDA cell line (AID 743040; note: nearly all actives have a fitted effect of over 20% in size)
How it was run: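 Agonist activity is measured as luciferase luminescence in human MDA-kb2 cells whose MMTV reporter responds to both AR and GR. Compounds in DMSO incubate 16 h at 37C, 0% CO2, and ONE-Glo is read after 30 min.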

[18] = qHTS assay to identify small molecule antagonists of the androgen receptor (AR) signaling pathway using the MDA cell line - cell viability counter screen (AID 743041; note: nearly all actives have a fitted effect of over 45% in size)
How it was run: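 qHTS viability read-out; MDA-kb2 AR-luc; R1881-stimulated; 16 h exposure at 37C, 0% CO2; CellTiter-Fluor, 30 min; fluorescence intensity.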

[19] = target: Glucocorticoid receptor (Homo sapiens) (UniProt P04150); test: qHTS assay to identify small molecule agonists of the glucocorticoid receptor (GR) signaling pathway (AID 720691; active = well fitted activation curve with a large enough effect in the signal ratio in the repeat runs, not every such curve was filed as active; the % refers to the signal ratio); conditions: GR-bla HeLa, beta-lactamase reporter ratio, 18 h; activation: at 62.4 µM (top of the series)
Chain of Glucocorticoid receptor (Homo sapiens) (P04150 whole entry, looked up): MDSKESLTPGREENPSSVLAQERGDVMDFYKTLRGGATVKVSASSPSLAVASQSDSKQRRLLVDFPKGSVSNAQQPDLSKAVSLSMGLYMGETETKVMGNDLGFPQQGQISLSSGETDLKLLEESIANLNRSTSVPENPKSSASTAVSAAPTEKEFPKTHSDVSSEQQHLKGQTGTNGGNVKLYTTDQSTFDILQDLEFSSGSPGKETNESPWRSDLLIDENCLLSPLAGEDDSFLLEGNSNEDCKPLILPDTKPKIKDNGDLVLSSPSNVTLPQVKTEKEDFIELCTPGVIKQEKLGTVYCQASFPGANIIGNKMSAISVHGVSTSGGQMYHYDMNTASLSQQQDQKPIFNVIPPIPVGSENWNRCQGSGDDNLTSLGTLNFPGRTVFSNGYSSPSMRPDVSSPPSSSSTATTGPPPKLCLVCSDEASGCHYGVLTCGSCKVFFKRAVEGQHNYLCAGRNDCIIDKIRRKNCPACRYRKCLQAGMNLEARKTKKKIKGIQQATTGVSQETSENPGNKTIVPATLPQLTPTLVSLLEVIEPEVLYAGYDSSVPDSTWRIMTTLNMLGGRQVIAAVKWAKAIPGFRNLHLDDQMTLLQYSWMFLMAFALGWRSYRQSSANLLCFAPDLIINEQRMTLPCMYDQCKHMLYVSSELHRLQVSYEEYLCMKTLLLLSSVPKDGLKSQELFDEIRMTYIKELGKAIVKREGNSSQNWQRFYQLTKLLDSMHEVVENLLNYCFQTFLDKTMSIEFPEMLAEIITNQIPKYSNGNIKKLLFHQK
How it was run: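 Measures GR pathway activation through a GRE-beta-lactamase reporter stably integrated in HeLa cells, with 18 h compound treatment at 37 C and fluorescence detection using a FRET substrate.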

[20] = target: Glucocorticoid receptor (Homo sapiens) (UniProt P04150); test: qHTS assay to identify small molecule antagonists of the glucocorticoid receptor (GR) signaling pathway (AID 720692; active = well fitted inhibition curve with a large enough effect in the signal ratio in the repeat runs, not every such curve was filed as active; the % refers to the signal ratio)
How it was run: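 Tox21 10K library screened in concentration-response for blockade of dexamethasone (5 nM final)-induced GRE-bla reporter activity in HeLa cells; 18 h treatment, fluorescence read.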

Measured: Potency

CON=C1C[C@]2(C[C@@H]3C[C@@H](C/C=C(\C)C[C@@H](C)/C=C/C=C4\CO[C@@H]5[C@H](O)C(C)=C[C@@H](C(=O)O3)[C@]45O)O2)O[C@H](/C(C)=C/C(C)C)[C@H]1C
active: [9] 7.56 µM and 10.7 µM | [10] 13.3 µM and 16.8 µM | [11] 10.6 µM and 13.3 µM | [13] 7.56 µM
not listed: [15] | [16] | [17] | [18] | [19] | [20]
inactive: all other assays above

O=C(O)Cc1nn(Cc2ccc(Br)cc2F)c(=O)c2ccccc12
not listed: [9] | [19] | [20]
inactive: all other assays above

Cc1cc(=O)c(C(=O)N[C@@H](C(=O)N[C@@H]2C(=O)N3C(C(=O)O)=C(CSc4nnnn4C)CS[C@H]23)c2ccc(O)cc2)c[nH]1
not listed: [8]
inactive: all other assays above

c1ccc2c(c1)OCC(CN1CCCCC1)O2 (configuration not stated)
not listed: [11] | [15] | [16] | [19] | [20]
inactive: all other assays above

CN1CCN(CCCN2c3ccccc3Sc3ccc(Cl)cc32)CC1
active: [10] 5.96 µM | [15] 7.5 µM | [11] 8.41 µM | [12] 23.9 µM
inactive: [1] | [2] | [3] | [4] | [5] | [6] | [7] | [8]

CC(=O)N[C@@H](C=O)[C@H](O)[C@H](O)[C@@H](O)CO
not listed: [9] | [13] | [14] | [16] | [17] | [19] | [20]
inactive: all other assays above

CC1=C(/C=C/C(C)=C/C=C/C(C)=C\C(=O)O)C(C)(C)CCC1
active: [10] 61.3 µM | [15] 61.3 µM | [11] 68.8 µM
inactive: [1] | [2] | [3] | [4] | [5] | [6] | [7] | [8] | [18]
